# Experimental data from PMC7862700, “An all-to-all approach to the identification of sequence-specific readers for epigenetic DNA modifications on cytosine”.
# What was measured:
# Assay in all cases: DAPPL (digital affinity profiling via proximity ligation, sequencing); 10 mM Tris-HCl pH 7.5, 50 mM NaCl, 1 mM DTT, 4% glycerol, room temperature, 30 min; GST-TFs on glutathione beads, 16-mer random dsDNA library, 0.1% formaldehyde crosslink after washing; high values mean tight binding
# Settings in all cases: protein: recombinant; tags: N-terminal GST; dsDNA, one strand shown
# FLI1 = biological target: T1, FLI1 (Homo sapiens, UniProt Q01543 1-452)
# T1 sequence: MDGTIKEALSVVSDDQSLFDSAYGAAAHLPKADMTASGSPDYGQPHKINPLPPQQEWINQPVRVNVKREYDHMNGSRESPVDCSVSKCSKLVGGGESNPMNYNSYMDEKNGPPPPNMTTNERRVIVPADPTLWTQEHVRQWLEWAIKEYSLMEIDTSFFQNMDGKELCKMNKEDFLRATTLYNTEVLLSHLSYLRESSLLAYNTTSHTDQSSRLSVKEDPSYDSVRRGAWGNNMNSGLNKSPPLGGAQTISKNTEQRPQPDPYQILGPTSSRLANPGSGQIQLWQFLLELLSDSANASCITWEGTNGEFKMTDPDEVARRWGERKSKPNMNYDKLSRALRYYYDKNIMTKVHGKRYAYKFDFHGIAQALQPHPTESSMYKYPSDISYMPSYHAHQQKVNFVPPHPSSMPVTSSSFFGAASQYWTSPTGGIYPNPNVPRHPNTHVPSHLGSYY
# In short: (§1)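 Human transcription factors fused to GST were expressed in yeast, captured on glutathione beads, given DNA barcodes and pooled with a GST-only negative control. Pools were incubated with 200 nmole of a 16-mer random double-stranded DNA library in Tris/NaCl/DTT/glycerol buffer at room temperature for 30 min. They were then washed, crosslinked with 0.1% formaldehyde, proximity-ligated (BsaI/T4 ligase, 1 h, 37 °C), PCR-amplified and sequenced on an Illumina NextSeq500. Binding signal is each 6-mer's read frequency for a factor divided by its frequency for the GST control.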
# ELK1 = biological target: T2, ELK1 (Homo sapiens, UniProt P19419 1-428)
# T2 sequence: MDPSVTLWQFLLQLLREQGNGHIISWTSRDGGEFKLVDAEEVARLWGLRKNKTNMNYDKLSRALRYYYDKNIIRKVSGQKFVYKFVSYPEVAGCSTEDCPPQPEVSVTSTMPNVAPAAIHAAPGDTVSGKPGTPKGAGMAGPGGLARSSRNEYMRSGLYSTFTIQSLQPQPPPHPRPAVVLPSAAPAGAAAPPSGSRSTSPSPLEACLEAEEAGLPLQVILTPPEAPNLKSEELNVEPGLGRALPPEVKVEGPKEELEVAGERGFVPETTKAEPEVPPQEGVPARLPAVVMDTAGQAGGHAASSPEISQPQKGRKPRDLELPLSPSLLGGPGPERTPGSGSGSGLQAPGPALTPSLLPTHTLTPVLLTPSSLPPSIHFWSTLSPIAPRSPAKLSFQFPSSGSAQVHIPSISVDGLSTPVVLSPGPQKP
# In short: as §1
# GABPA = biological target: T3, GABPA (Homo sapiens, UniProt Q06546 1-454)
# T3 sequence: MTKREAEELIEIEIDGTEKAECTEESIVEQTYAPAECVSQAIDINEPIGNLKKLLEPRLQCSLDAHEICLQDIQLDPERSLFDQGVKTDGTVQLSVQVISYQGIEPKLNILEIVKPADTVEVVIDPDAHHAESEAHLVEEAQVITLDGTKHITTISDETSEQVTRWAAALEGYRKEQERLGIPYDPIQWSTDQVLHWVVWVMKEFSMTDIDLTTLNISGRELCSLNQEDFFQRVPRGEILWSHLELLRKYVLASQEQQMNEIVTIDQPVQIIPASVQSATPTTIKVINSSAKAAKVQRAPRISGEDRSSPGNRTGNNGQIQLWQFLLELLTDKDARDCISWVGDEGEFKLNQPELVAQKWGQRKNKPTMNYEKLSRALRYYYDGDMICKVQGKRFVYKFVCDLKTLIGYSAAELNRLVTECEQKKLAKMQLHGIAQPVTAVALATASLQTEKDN
# In short: as §1
# ERG = biological target: T4, ERG (Homo sapiens, UniProt P11308 1-479)
# T4 sequence: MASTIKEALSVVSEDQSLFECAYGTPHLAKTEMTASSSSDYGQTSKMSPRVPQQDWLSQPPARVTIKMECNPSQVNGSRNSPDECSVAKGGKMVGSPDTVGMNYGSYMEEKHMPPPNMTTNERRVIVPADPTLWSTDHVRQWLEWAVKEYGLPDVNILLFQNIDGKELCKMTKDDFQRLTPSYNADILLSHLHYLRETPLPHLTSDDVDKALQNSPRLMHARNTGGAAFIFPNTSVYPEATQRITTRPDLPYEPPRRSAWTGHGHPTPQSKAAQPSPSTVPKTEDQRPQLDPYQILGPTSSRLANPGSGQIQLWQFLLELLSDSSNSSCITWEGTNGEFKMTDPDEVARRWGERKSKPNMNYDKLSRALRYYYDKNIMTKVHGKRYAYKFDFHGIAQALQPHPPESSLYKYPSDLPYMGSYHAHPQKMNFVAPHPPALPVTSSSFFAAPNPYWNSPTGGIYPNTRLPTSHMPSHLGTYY
# In short: as §1
# ELF1 = ELF1 (Homo sapiens, UniProt P32519 1-619)
# In short: as §1
# EHF = biological target: T5, EHF (Homo sapiens, UniProt Q9NZC4 1-300)
# T5 sequence: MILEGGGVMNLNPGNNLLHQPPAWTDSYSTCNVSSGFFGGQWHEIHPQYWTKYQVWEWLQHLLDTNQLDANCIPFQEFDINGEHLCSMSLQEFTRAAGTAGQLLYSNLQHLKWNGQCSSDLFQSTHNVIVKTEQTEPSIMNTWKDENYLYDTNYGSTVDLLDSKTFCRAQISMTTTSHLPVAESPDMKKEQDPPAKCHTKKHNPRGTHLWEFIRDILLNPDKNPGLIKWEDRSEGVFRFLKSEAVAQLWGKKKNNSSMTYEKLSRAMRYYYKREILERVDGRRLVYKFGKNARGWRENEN
# In short: as §1
# SPI1 = SPI1 (Homo sapiens, UniProt P17947 1-270)
# In short: as §1
# SPIB = SPIB (Homo sapiens, UniProt Q01892 1-262)
# In short: as §1
# ELK3 = biological target: T6, ELK3 (Homo sapiens, UniProt P41970 1-407)
# T6 sequence: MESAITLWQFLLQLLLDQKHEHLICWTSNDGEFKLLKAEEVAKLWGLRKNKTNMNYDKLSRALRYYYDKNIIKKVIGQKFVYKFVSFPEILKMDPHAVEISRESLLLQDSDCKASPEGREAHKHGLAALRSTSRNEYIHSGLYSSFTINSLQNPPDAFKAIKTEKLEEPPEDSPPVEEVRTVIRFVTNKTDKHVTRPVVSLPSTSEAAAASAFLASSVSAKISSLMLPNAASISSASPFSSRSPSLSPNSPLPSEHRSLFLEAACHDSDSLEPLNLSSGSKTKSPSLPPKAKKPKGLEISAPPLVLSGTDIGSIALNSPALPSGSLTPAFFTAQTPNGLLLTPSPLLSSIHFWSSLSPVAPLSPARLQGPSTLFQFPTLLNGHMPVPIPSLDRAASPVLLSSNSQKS
# In short: as §1
# ELF1, sequence (P32519 whole entry): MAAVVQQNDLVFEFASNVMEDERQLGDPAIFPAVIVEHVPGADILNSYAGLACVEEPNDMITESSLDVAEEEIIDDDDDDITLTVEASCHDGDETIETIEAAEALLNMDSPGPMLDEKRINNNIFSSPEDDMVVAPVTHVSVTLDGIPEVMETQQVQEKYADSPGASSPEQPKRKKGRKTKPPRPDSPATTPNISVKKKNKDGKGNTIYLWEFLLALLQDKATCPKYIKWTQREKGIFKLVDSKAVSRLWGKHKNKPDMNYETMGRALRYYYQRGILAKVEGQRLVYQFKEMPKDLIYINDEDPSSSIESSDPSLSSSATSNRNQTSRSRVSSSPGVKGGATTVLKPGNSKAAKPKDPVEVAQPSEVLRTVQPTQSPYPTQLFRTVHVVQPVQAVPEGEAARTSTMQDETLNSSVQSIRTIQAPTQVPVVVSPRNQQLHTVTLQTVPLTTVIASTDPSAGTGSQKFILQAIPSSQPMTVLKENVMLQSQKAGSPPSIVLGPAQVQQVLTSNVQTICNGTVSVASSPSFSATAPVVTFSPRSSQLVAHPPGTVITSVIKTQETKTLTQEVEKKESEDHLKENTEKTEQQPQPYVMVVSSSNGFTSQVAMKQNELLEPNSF
# SPIB, sequence (Q01892 whole entry): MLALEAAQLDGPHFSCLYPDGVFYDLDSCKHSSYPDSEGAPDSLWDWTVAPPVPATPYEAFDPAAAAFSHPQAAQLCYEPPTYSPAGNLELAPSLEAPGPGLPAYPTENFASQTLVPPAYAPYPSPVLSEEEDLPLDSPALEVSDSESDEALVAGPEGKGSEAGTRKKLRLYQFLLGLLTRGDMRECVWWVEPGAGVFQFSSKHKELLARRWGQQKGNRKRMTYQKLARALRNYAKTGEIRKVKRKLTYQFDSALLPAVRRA
Sequence,binding signal (FLI1),binding signal (ELK1),binding signal (GABPA),binding signal (ERG),binding signal (ELF1),binding signal (EHF),binding signal (SPI1),binding signal (SPIB),binding signal (ELK3)
GCTACC,"1.18 fold enrichment (6-mer frequency, TF over GST control)","1.27 fold enrichment (6-mer frequency, TF over GST control)","1.25 fold enrichment (6-mer frequency, TF over GST control)","1.26 fold enrichment (6-mer frequency, TF over GST control)","1.29 fold enrichment (6-mer frequency, TF over GST control)","1.09 fold enrichment (6-mer frequency, TF over GST control)","1.11 fold enrichment (6-mer frequency, TF over GST control)","1.28 fold enrichment (6-mer frequency, TF over GST control)","1.39 fold enrichment (6-mer frequency, TF over GST control)"
CCGCAC,"1.45 fold enrichment (6-mer frequency, TF over GST control)","1.45 fold enrichment (6-mer frequency, TF over GST control)","1.5 fold enrichment (6-mer frequency, TF over GST control)","1.42 fold enrichment (6-mer frequency, TF over GST control)","1.55 fold enrichment (6-mer frequency, TF over GST control)","1.5 fold enrichment (6-mer frequency, TF over GST control)","1.52 fold enrichment (6-mer frequency, TF over GST control)","1.41 fold enrichment (6-mer frequency, TF over GST control)","1.52 fold enrichment (6-mer frequency, TF over GST control)"
TGCGTA,"1.15 fold enrichment (6-mer frequency, TF over GST control)","1.15 fold enrichment (6-mer frequency, TF over GST control)","1.06 fold enrichment (6-mer frequency, TF over GST control)","1.05 fold enrichment (6-mer frequency, TF over GST control)","1.1 fold enrichment (6-mer frequency, TF over GST control)","1.06 fold enrichment (6-mer frequency, TF over GST control)","1.17 fold enrichment (6-mer frequency, TF over GST control)","1.22 fold enrichment (6-mer frequency, TF over GST control)","1.09 fold enrichment (6-mer frequency, TF over GST control)"
ATTAAC,"1.29 fold enrichment (6-mer frequency, TF over GST control)","1.16 fold enrichment (6-mer frequency, TF over GST control)","1.22 fold enrichment (6-mer frequency, TF over GST control)","1.21 fold enrichment (6-mer frequency, TF over GST control)","1.32 fold enrichment (6-mer frequency, TF over GST control)","1.16 fold enrichment (6-mer frequency, TF over GST control)","1.18 fold enrichment (6-mer frequency, TF over GST control)","1.24 fold enrichment (6-mer frequency, TF over GST control)","1.26 fold enrichment (6-mer frequency, TF over GST control)"
TGGCAG,"1.19 fold enrichment (6-mer frequency, TF over GST control)","1.09 fold enrichment (6-mer frequency, TF over GST control)","1.07 fold enrichment (6-mer frequency, TF over GST control)","1.01 fold enrichment (6-mer frequency, TF over GST control)","1.06 fold enrichment (6-mer frequency, TF over GST control)","1.11 fold enrichment (6-mer frequency, TF over GST control)","1.1 fold enrichment (6-mer frequency, TF over GST control)","1.12 fold enrichment (6-mer frequency, TF over GST control)","1.21 fold enrichment (6-mer frequency, TF over GST control)"
CCTAAC,"1.56 fold enrichment (6-mer frequency, TF over GST control)","1.43 fold enrichment (6-mer frequency, TF over GST control)","1.37 fold enrichment (6-mer frequency, TF over GST control)","1.42 fold enrichment (6-mer frequency, TF over GST control)","1.44 fold enrichment (6-mer frequency, TF over GST control)","1.31 fold enrichment (6-mer frequency, TF over GST control)","1.48 fold enrichment (6-mer frequency, TF over GST control)","1.4 fold enrichment (6-mer frequency, TF over GST control)","1.42 fold enrichment (6-mer frequency, TF over GST control)"
ATACTC,"1.29 fold enrichment (6-mer frequency, TF over GST control)","1.32 fold enrichment (6-mer frequency, TF over GST control)","1.48 fold enrichment (6-mer frequency, TF over GST control)","1.3 fold enrichment (6-mer frequency, TF over GST control)","1.38 fold enrichment (6-mer frequency, TF over GST control)","1.33 fold enrichment (6-mer frequency, TF over GST control)","1.26 fold enrichment (6-mer frequency, TF over GST control)","1.32 fold enrichment (6-mer frequency, TF over GST control)","1.3 fold enrichment (6-mer frequency, TF over GST control)"
